Values without a mark were called inactive. Records with an inconclusive call do not appear. Where a call stands in place of a potency, no number is given. Activity calls are given as the source filed them. Unless noted, calls follow the shape of the dose curve; as a rule, active = well fitted curve in the direction sought with a large enough effect in the repeat runs; inconclusive = weak or mixed curves; inactive = no such curve, though single readings can be large; an effect the other way counts as inactive or inconclusive.
How the values were obtained:
[1] = qHTS assay to identify small molecule agonists of the hypoxia (HIF-1) signaling pathway - cell viability counter screen (AID 1224844; calls by dose curve; also: nearly all actives have a fitted effect of over 50% in size; also: potency is read from the fitted curve at half-maximal effect)
How it was run: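 Tox21 10K compounds were added to HRE-bla ME-180 cells (0.5% dialyzed FBS) and incubated 17 hrs at 37C; ATP-based CellTiter-Glo luminescence then reported cell viability in the same wells.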

[2] = qHTS assay to identify small molecule agonists of H2AX (AID 1224845; active = well fitted activation curve with a large enough effect in the signal ratio in the repeat runs, not every such curve was filed as active; the % refers to the signal ratio)
How it was run: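 Wild-type CHO-K1 cells plated overnight, then exposed 3 hr at 37C to compounds at 15 concentrations (0.76% DMSO). Lysed, then HTRF anti-pH2AX(S139)-cryptate/anti-H2AX-d2 detection after 24 hr at room temperature; emissions 665 and 620 nm.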

[3] = qHTS assay to identify small molecule agonists of the hypoxia (HIF-1) signaling pathway (AID 1224846; active = well fitted activation curve with a large enough effect in the signal ratio in the repeat runs, not every such curve was filed as active; the % refers to the signal ratio; also: potency is read from the fitted curve at half-maximal effect)
How it was run: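 Steps: seed ME-180 HRE-bla cells (2,000/well, 0.5% dialyzed FBS); incubate 5 hrs at 37C; pin-transfer compounds or DMSO; incubate 17 hrs; add LiveBLAzer B/G substrate CCF4-AM; measure reporter activation by FRET.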

[4] = qHTS assay to identify small molecule agonists of H2AX - cell viability counter screen (AID 1224847; calls by dose curve; also: nearly all actives have a fitted effect of over 30% in size; also: potency is read from the fitted curve at half-maximal effect)
How it was run: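 Cells plated first: CHO-K1, 1000 per well in 10% FBS medium, incubated overnight at 37C. Then 15-point compound titration added (final DMSO 0.76%) for 3 hr. Finally CellTiter-Glo added and luminescence read.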

[5] = qHTS RealTime-Glo MT Cell Viability Assay in HepG2 cells - 24 hour (AID 1224867); also: nearly all actives have a fitted effect of over 50% in size
How it was run: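 Luminescence read-out: viable HepG2 cells reduce a prosubstrate to a NanoLuc substrate, giving a signal proportional to live cell number. Reads taken at 0, 8, 16, 24, 32 and 40 h of compound exposure at 37 C.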

[6] = qHTS RealTime-Glo MT Cell Viability Assay in HEK293 cells - 32 hour (AID 1224868); also: nearly all actives have a fitted effect of over 50% in size; also: potency is read from the fitted curve at half-maximal effect
How it was run: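 Nonlytic real-time viability readout: viable cells convert prosubstrate to NanoLuc substrate, giving luminescence proportional to live cell number. HEK293, 600 cells/well, compound added after 5 h, continuous culture at 37 C.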

[7] = A CellTox Green Cytotoxicity Assay to monitor cytotoxicity in HEK293 cells - 0 hour (AID 1224869); also: nearly all actives have a fitted effect of over 50% in size
How it was run: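 Cytotoxicity was tracked continuously in HEK293 cells by a DNA-binding dye excluded from viable cells. Compounds were transferred in DMSO 5 h after seeding; fluorescence was recorded at intervals up to 40 h.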

[8] = qHTS RealTime-Glo MT Cell Viability Assay in HepG2 cells - 40 hour (AID 1224870); also: nearly all actives have a fitted effect of over 50% in size
How it was run: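 HepG2 cells mixed with RealTime-Glo MT reagents (NanoLuc plus cell-permeant prosubstrate) were seeded at 600 cells/well, incubated 5 h at 37 C/5% CO2, then pinned with compounds in DMSO; nonlytic luminescence tracked viability during 40 h treatment.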

[9] = qHTS assay to identify small molecule antagonists of the estrogen related receptor (ERR) signaling pathway from Tox21 library (AID 1224848); also: nearly all actives have a fitted effect of over 50% in size
How it was run: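 Cells: ERR line, 2,000/well; 6 h preincubation 37 C/5% CO2. Cpd in DMSO via pin tool; 18 h, 37 C. ONE-Glo, 30 min RT, luminescence.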

[10] = qHTS assay to identify small molecule agonists of the estrogen related receptor (ERR) signaling pathway from Tox21 library (AID 1224849; calls by dose curve; also: nearly all actives have a fitted effect of over 15% in size); details: ERR reporter cell line, ONE-Glo luciferase, 18 h; at 92.4 µM (top of the series) unless noted
How it was run: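 Agonist signal is luciferase luminescence from an ERR reporter cell line treated 18 h at 37 C with DMSO-dissolved compounds, read 30 min after ONE-Glo addition at room temperature.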

Structure (SMILES) | Potency [1] | Potency [2] | Potency [3] | Potency [4] | Potency [5] | Potency [6] | Potency [7] | Potency [8] | Potency [9] | activity change, positive = activation [10]
CCC(C)Br (stereo not given) | inactive | inactive | inactive | inactive | inactive | inactive | inactive | inactive |  | 
CNC(C)(C)Cc1ccccc1 | inactive | inactive | inactive | inactive | inactive | inactive | inactive | inactive |  | 
CNC(=O)Oc1cc(C)cc(C(C)C)c1 | inactive | inactive | inactive |  | inactive | inactive | inactive | inactive | inactive | 10.3%
CCO/N=C(\CC)C1=C(O)CC(c2c(C)cc(C)cc2C)CC1=O (stereo not given) | inactive | inactive | inactive | inactive | inactive |  | inactive | inactive |  | 
NC1CCC(CC2CCC(N)CC2)CC1 (stereo not given) | inactive | inactive | inactive | inactive | inactive |  | inactive |  |  | 
O=C(NC(=O)c1ccccc1Cl)Nc1ccc(OC(F)(F)F)cc1 | inactive | inactive | inactive | inactive | inactive |  | inactive | inactive |  | 
CC(Cc1ccc2c(c1)OCO2)NO (stereo not given) | inactive | inactive | inactive |  | inactive |  | inactive | inactive | inactive | -3.14%
CCNc1nc(NC(C)C(C)C)nc(SC)n1 (stereo not given) | inactive | inactive | inactive | inactive | inactive | inactive | inactive | inactive |  | 
N#CSCc1ccccc1 | inactive | inactive | inactive | inactive | inactive |  | inactive | inactive |  | 
CN/C(=N\[N+](=O)[O-])NCc1cnc(Cl)s1 | inactive | inactive | inactive | inactive | inactive |  | inactive | inactive |  | 
CSC(=O)c1c(C(F)F)nc(C(F)(F)F)c(C(=O)SC)c1CC(C)C | inactive | inactive | inactive | inactive | inactive |  | inactive |  |  | 
CN | inactive | inactive | inactive | inactive | inactive |  | inactive | inactive |  | 
C=CCBr | inactive | inactive | inactive | inactive | inactive | inactive | inactive | inactive |  | 
CCC1(CC)C(=O)N=C(O)NC1=O | inactive | inactive | inactive | inactive | inactive |  | inactive | inactive |  | 
CC(=O)[O-].CC(=O)[O-].[Co+2] | inactive | inactive | 21.9 µM (active) | inactive | inactive |  | inactive |  |  | 
Nc1nc(N)nc(Cl)n1 | inactive | inactive | inactive | inactive | inactive | inactive | inactive | inactive |  | 
CCCCn1cc[n+](C)c1 (tested in a mixture with another compound) | inactive | inactive | inactive | inactive | inactive | inactive | inactive | inactive |  | 
CC1CN1 (stereo not given) | inactive | inactive | inactive | inactive | inactive | inactive | inactive | inactive |  | 
O=[N+]([O-])[O-].[Tl+] | inactive | inactive | inactive | inactive | inactive |  | inactive | inactive |  | 
Cc1c([N+](=O)[O-])c(C)c([N+](=O)[O-])c(C(C)(C)C)c1[N+](=O)[O-] | 24.5 µM (active) | inactive | inactive |  | inactive | inactive | inactive | inactive | inactive | -4.01%
CC(=O)[O-].CC(=O)[O-].O.O.O.[Pb+2] | inactive | inactive | inactive | inactive | inactive |  | inactive | inactive |  | 
COc1ccc(Cc2nccc3cc(OC)c(OC)cc23)cc1OC | inactive | inactive | inactive | inactive |  | 5.35 µM (active) |  |  |  | 
O=[N+]([O-])c1ccc(Cl)c(Cl)c1Cl | inactive | inactive | inactive |  | inactive |  | inactive | inactive | inactive | -11%
COc1c2c(cc3c1OCO3)CCN(C)C2 | inactive | inactive | inactive | inactive | inactive | inactive | inactive | inactive |  | 
CCN(CC)CCc1c[nH]c2ccccc12 | inactive | inactive | inactive | inactive | inactive | inactive | inactive | inactive |  | 
O=S(=O)(O)F | inactive | inactive | inactive | inactive | inactive | inactive | inactive | inactive |  | 
FC(F)C(F)(F)OCC(Cn1cncn1)c1ccc(Cl)cc1Cl (stereo not given) | inactive | inactive | inactive | 112 µM (active) |  | 21.7 µM (active) |  |  |  | 
COP(=S)(NC(C)C)Oc1ccc(C)cc1[N+](=O)[O-] (stereo not given) | inactive | inactive | inactive |  | inactive | inactive | inactive | inactive |  | 

Source: PubChem BioAssay (Tox21)
